The values below come from PubChem BioAssay (Tox21).

The source made the active and inactive calls. Calls come from the whole dose curve; as a rule, active = well fitted curve in the direction sought with a large enough effect in the repeat runs; inconclusive = weak or mixed curves; inactive = flat fitted curve, though single readings scatter.

The assay can be described thus: qHTS assay to test for compound auto fluorescence at 535 nm (green) in HepG2 cell free culture (AID 720686). The note with it: Cell-free medium, green autofluorescence 485/535 nm; series mostly up to 91.3 µM. From the text:
U.S. Tox21 Program National Center for Advancing Translational Sciences [NCATS] NIH Chemical Genomics Center [NCGC] U.S. Environmental Protection Agency [EPA] National Institutes of Environmental Health Sciences [NIEHS] National Toxicology Program [NTP] U.S. Food and Drug Administration [FDA] Tox21 Assay Overview: Compound auto fluorescence often interferes with screening of the compound library against various biological targets and signaling pathways. Some of these compounds may have fluorophoric properties. Such properties may interfere with the assay outputs resulting in false positives and/or negatives. To decrease such complications and ensure the compound activities are relevant in terms of biological response, the Tox21 10K compound library was screened for auto fluorescence. From the fluorophores used as reporter signals in our screening assays, the auto fluorescence equivalencies of compounds against three fluorophores have been evaluated: Triamterene, Fluorescein and Rose Bengal sodium for blue, green and red fluorescence, respectively. The fluorescence intensities were measured using Excitation/Emission wavelengths at 405/460nm, 485/535nm and 540/590nm for blue, green and red labels, respectively. This assay includes the green fluorescence data.
Tox21 Assay Protocol Summary: 5 uL of culture medium (MEM containing 10% FBS) per well was dispensed into black wall/clear bottom 1536-well plates using a Multidrop Combi Dispenser (ThermoFisher Scientific, Waltham, MA). After 23 nL compound or DMSO vehicle was transferred into assay plate by a pintool work station (Kalypsys, San Diego, CA), fluorescence intensities in the assay plates were measured by an Envision (PerkinElmer, Shelton, CT) plate reader using three labels for measuring blue, green and red fluorescence at […] 460, 535 and 590nm respectively.
(In general: In qHTS, concentration-response curves come from the screen itself.)
In the case of `CC1=CC(=O)CC(C)(C)C1`, the result was inactive. For `Cc1ccccc1C=O`, the outcome was inactive. Regarding `CC/C(C)=N/O`, the call was inactive.

As to `OCC(O)CS` (stereo not given), the compound was classed as inactive. In the case of `O=C1CCCCCCCCCCC1`, the call was inactive. Take `C=CC(C)(C)C`: the compound was classed as inactive. With `CC[N+](CC)(CC(=O)Nc1c(C)cccc1C)Cc1ccccc1`, the compound was classed as inactive. As for `CN1CCCC1=O`, the call was inactive.

For the compound `CCOC(=O)c1ccc(O)cc1`, the outcome was inactive. Turning to `CC(C)(CO)CO`, the outcome was inactive. For the compound `CCCCCCCC(=O)O`, the outcome was inactive.

Regarding `O=C1OC(=O)c2c(Cl)c(Cl)c(Cl)c(Cl)c21`, the compound was classed as inactive. For `COc1cc(NC(=O)CC(C)=O)c(OC)cc1Cl`, the outcome was inactive. The same measure for `CN=C(NC#N)NCCSCc1nc[nH]c1C`: “inactive”; for `CC(=O)OCCC(C)C`: “inactive”. As for `CCCCC(=O)O`, the compound was called inactive. Turning to `C=C1C[C@]23C[C@@]1(O)CC[C@H]2[C@@]12C=C[C@H](O)[C@@](C)(C(=O)O1)[C@H]2[C@@H]3C(=O)O`, the compound was classed as inactive. On to `COc1ccc([C@@H]2CC(=O)c3c(O)cc(O[C@@H]4O[C@H](CO[C@@H]5O[C@@H](C)[C@H](O)[C@@H](O)[C@H]5O)[C@@H](O)[C@H](O)[C@H]4O)cc3O2)cc1OC`, for which the call was inactive. Turning to `CCN(CC)CCNC(=O)c1ccc(N)cc1`, the result was inactive.

Turning to `C=CC(=O)NCOCCCC`, the compound was classed as inactive. The same measure for `C=C(C)CC(C)(C)C`: “inactive”; for `CS(=O)(=O)c1ccc(Cl)cc1`: “inactive”; for `NCCNCCNCCN`: “inactive”. `COc1ccccc1[N+](=O)[O-]`: the compound was classed as inactive.

Turning to `OCCOCCOCCOCCOCCO`, the compound was classed as inactive. In the case of `Nc1cccc(C(F)(F)F)c1`, the compound was called inactive.

As to `N[C@@H](Cc1cc(I)c(Oc2ccc(O)c(I)c2)c(I)c1)C(=O)O`, the compound was classed as inactive. For the compound `CCCCCCCCO`, the compound was called inactive. Turning to `O=c1n(CCCN2CCN(c3cccc(Cl)c3)CC2)nc2ccccn12`, the outcome was inactive. `Cc1ccc([N+](=O)[O-])cc1N`: the compound was called inactive. Then `CCCOCC(C)O` (stereo not given), with “inactive”. With `CC(=O)Nc1ccc(CC(=O)O)cc1`, the outcome was inactive.

Take `Cc1cc(C)cc(O)c1`: the compound was classed as inactive. For `CCc1cccc(CC)c1N`, the outcome was inactive.

As to `CCOC(=O)CC(=O)OCC`, the call was inactive. Take `CCCCCC(C)=O`: the outcome was inactive. Consider `C1CCCNCC1`, for which the compound was called inactive.

`O=C1C(N(CO)C(=O)NCO)N(CO)C(=O)N1CO` (stereo not given): the compound was classed as inactive. The same measure for `CC(=O)OCc1ccc2c(c1)OCO2`: “inactive”. In the case of `Cc1ccccc1Cl`, the compound was called inactive.
